# Most compounds without a hit are left out; they make up all but 18% or so of the library.
# TDP1 inh: qHTS Assay for Inhibitors of Tyrosyl-DNA Phosphodiesterase (TDP1); recombinant TDP1, AlphaScreen DNA substrate cleavage; 350,000 tested, 0.28% active; Potency, µM (doses to about 130 µM), for the others: at the highest dose activity change, negative = inhibition, usual class: inhibitors; further: potency means the concentration at half of the fitted maximal effect; nearly all actives have a fitted effect of over 40% in size
#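 Steps: enzyme plus compound, 15 min RT; add biotin/phosphotyrosine-FITC oligonucleotide (15 nM final), react 5 min; add donor/acceptor beads (10 ug/ml final), 10 min; read AlphaScreen. Tdp1 at 1 nM final.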
# DT40 TDP1 no CPT: qHTS for Inhibitors of human tyrosyl-DNA phosphodiesterase 1 (TDP1): qHTS in cells in absence of CPT; 420,000 tested, 15% active; Potency, µM (doses to about 46.2 µM), inactives show at the highest dose activity change, negative = growth inhibition, actives largely listed as inhibitors; DT40 Tdp1-/- hTDP1 cells, no CPT, ATP luminescence, 48 h; AID 686978, 2013; further: potency means the concentration at half of the fitted maximal effect; nearly all actives have a fitted effect of over 55% in size
#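 Stably hTDP1-transfected Tdp1-null chicken DT40 cells were treated with library compounds minus camptothecin and grown for at least 48 hr at 37 °C, after which cellular ATP was quantified by luminescence.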
# Six1-Eya2 inh: qHTS Assay for Inhibitors of the Six1/Eya2 Interaction | 360,000 tested, 0.56% active | Homeobox protein SIX1 (Homo sapiens) + Protein phosphatase EYA2 (Homo sapiens), … | AlphaScreen GST-Six1/His-Eya2 binding, biochemical; stronger effect = lower value | activity change, % (no concentration beside the values); in the data active means activity change below about -65%; inconclusive means mostly about -30% to -63%
# Target sequence (O00167 whole entry, looked up): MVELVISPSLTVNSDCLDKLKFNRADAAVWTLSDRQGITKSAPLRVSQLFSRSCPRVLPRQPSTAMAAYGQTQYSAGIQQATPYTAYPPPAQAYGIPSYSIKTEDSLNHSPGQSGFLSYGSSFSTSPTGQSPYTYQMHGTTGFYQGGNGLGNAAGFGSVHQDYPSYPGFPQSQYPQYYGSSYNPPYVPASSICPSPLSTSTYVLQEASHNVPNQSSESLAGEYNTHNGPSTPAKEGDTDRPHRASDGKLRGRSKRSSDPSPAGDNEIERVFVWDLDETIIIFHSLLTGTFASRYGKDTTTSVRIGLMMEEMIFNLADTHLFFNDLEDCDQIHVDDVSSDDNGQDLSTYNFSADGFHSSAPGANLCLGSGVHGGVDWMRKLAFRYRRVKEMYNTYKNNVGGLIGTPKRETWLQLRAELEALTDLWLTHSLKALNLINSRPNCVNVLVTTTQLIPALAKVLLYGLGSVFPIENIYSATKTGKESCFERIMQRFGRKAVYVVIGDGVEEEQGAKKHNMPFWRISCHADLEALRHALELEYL
# Target sequence (Q15475 whole entry, looked up): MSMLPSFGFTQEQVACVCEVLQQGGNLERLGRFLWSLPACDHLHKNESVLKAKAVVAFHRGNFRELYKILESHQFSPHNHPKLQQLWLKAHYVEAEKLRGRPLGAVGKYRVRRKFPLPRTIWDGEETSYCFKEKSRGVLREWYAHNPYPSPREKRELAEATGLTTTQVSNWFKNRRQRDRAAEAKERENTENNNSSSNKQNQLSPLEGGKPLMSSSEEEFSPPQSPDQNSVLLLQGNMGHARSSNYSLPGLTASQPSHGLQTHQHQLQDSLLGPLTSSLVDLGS
#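 Homogeneous AlphaScreen proximity assay pairing GST-Six1 with His-tagged Eya2 (added as 5X mix: 250 nM and 500 nM) in 50 mM Tris pH 8.0, 300 mM NaCl, 1 mM TCEP. Glutathione donor and nickel acceptor beads; 1 h, 37 °C, dark.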
# TDP1 cell CPT: qHTS for Inhibitors of human tyrosyl-DNA phosphodiesterase 1 (TDP1): qHTS in cells in presence of CPT. chicken DT40 Tdp1-/-;hTDP1 cells + 20 nM CPT, ATP luminescence, 48 h. Potency, µM (series often up to 46.2 µM), without a hit: at the top dose activity change, negative = growth inhibition, usual class: inhibitors. 420,000 tested, 12% active. AID 686979, 2013; further: potency means the concentration at half of the fitted maximal effect; nearly all actives have a fitted effect of over 55% in size
#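 Chicken DT40 Tdp1-/- cells complemented with human TDP1, 400 cells/well, exposed to compounds plus 20 nM camptothecin for at least 48 h at 37 C; viability read as ATP content by CellTiter-Glo luminescence.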
# CtBP-E1A blk: qHTS Assay for Inhibitors of the CtBP/E1A Interaction. 340,000 tested, 0.49% active. AlphaScreen GST-E1A/His-CtBP binding, 1536-well; stronger effect = lower value. activity change, % (concentration not given with the values); in the data active means activity change below about -65%; inconclusive means mostly about -30% to -63%
#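 GST-E1A and His-tagged CtBP (125 nM each as 5X stock) were preincubated with pin-transferred compound for 2 h at 37 °C in the dark, then glutathione donor and nickel acceptor beads were added for 1 h before AlphaScreen reading.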
# IL-1B inflam inh: qHTS for Inhibitors of Inflammasome Signaling: IL-1-beta AlphaLISA Primary Screen; THP-1 LPS/ATP IL-1B secretion, AlphaLISA, 16 h; stronger effect = lower value; activity change, % at 57.5 µM; 360,000 tested, 4.7% active; AID 743279, 2014; in the data active means activity change below about -50%; inconclusive means mostly about -30% to -49%
#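 THP-1 cells pretreated 1 hr with compounds (up to 57.5 uM final), then stimulated with LPS (250 ng/mL final) plus ATP (1.25 mM final); secreted IL-1B measured by AlphaLISA after 16 hr, decreased signal indicating inhibition.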
# * hit, by the source's call; u = inconclusive; x = not tested or not shown; [ ] = remark or other dose. Unless noted, the call rests on the fitted dose curve; in most records, active means well fitted curve in the direction sought with a large enough effect; inconclusive means small, poorly fitted or top-dose-only effect, or another doubt; inactive means no such curve, though single readings can be large; an effect the other way counts as inactive or inconclusive. On the % scale 0 is the no-effect control and ±100 the full control effect.
SMILES,TDP1 inh,DT40 TDP1 no CPT,Six1-Eya2 inh,TDP1 cell CPT,CtBP-E1A blk,IL-1B inflam inh
CC1=NN(Cc2cc(C(C)(C)C)c(O)c(C(C)(C)C)c2)C(=O)C1,x,u,-0.4,u,x,-0.5
O=C1N(C2CCCC2)C[C@@H]2C[C@@H](c3cn[nH]c3-c3ccc(Cl)cc3)N3CCC[C@@]123,9.0%,u,-0.8,u,2.5,-64.3*
CCOC(=O)c1c(-c2ccccc2)oc2ccc(NS(=O)(=O)c3ccc(OC)cc3)cc12,x,3.26µM*,x,4.61µM*,x,x
O=C(COc1ccc2ccc(=O)oc2c1)NC1CCCCC1,0.3%[56.1 µM],u,2.7,-1.9%,-1.1,-13.8
CC(C)(C)[C@@H]1COC(=O)[C@@H](Cc2ccc(F)cc2)C/C=C\C[C@H](CC(=O)N(CCO)Cc2ccccc2)C(=O)N1,2.3%,u,-2.6,23.1µM*,-2.9,-18.9
Cn1c(=O)c(C(=O)NNC(=O)c2ccccc2Cl)c(O)c2ccccc21,x,18.4µM*,u,u,u,-19.9
CCOc1cc(NC(=O)c2ccccc2C)c(OCC)cc1NC(=O)C1=Cc2ccccc2OC1,-2.6%,5.8µM*,0.7,7.31µM*,8.1,0.0
Cc1cccc(C)c1-n1ncc(C(=O)Nc2ccc3c(c2)OCCO3)c1C1CCN(C(=O)OC(C)(C)C)CC1,6.3%,u,x,u,x,x
CCCCC/C=C\C[C@H](O)/C=C/C=C\C/C=C\CCCC(=O)O,9.8%,x,x,x,x,x
c1ccc(-c2ccc(C3=Nn4c(nnc4-c4cc(-c5ccccc5)n[nH]4)SC3)cc2)cc1,7.6%,u,-14.0,u,-4.8,61.7
COc1cccc(CN(C)C(=O)c2ccc(Oc3ccccc3)cc2)c1OC,-8.7%,20.6µM*,-2.6,25.9µM*,10.2,-8.8
CN(C)CCN(C(=O)c1ccc(N2C(=O)CCC2=O)cc1)c1nc2cc3c(cc2s1)OCO3,8.1%,-22.1%,-2.6,-13.4%,-1.3,-19.4
CCOC(=O)N1CCN(Cc2cn[nH]c2-c2ccc(-c3ccccc3)cc2)CC1,9.0%,-24.3%,7.5,-17.5%,1.5,28.9
CCS(=O)(=O)NC(C)C(c1cccs1)N1CCN(C)CC1 (configuration not stated),7.4%,-5.4%,5.1,-11.9%,3.1,-9.0
Cc1ccc(Cc2c(-c3ccc(C)cc3)nc3ccc(Cl)cn23)cc1,x,u,0.2,u,-1.8,28.7
COC(=O)Cn1c(CN(C)Cc2ccccc2)nc2c1c(=O)n(C)c(=O)n2C,x,u,-1.6,u,12.5,64.0
CN=c1nc(-c2ccccc2)n(-c2ccccc2)s1,14.5%,6.51µM*,-4.3,4.61µM*,1.0,29.9
O=C(CC[C@H]1O[C@@H](n2ccc(=O)[nH]c2=O)[C@H](O)[C@@H]1O)N[C@H](Cc1ccccc1)C(=O)NCc1ccccc1,x,25.5%,3.5,0.2%,2.2,13.7
Cc1ccc(C(=O)OCC(=O)N2CCC(c3ccccc3)=N2)cc1,0.6%,u,1.8,u,8.2,-85.1*
Cc1ccc(N2CC(NC(=O)/C=C\c3ccc4c(c3)OCO4)CC2=O)cc1 (configuration not stated),0.0%,u,x,-29.9%,x,x
COc1ccc2sc(N(CCCN(C)C)C(=O)c3ccc(S(=O)(=O)N(C)Cc4ccccc4)cc3)nc2c1,x,14.6µM*,-27.0,u,-27.7,-93.1*
Oc1ccc(C(=S)N2CCN(c3cccc(Cl)c3)CC2)cc1,5.5%,u,-25.2,u,-9.8,-93.1*
CC1(Br)C(Sc2ccccc2[N+](=O)[O-])=Nc2ccccc21 (configuration not stated),x,23.1µM*,u,20.6µM*,-23.1,13.6
COc1ccc(CC(=O)Nc2ccc3c(c2)CCC3)cc1OC,5.6%,9.2µM*,-6.3,u,9.4,-20.6
Cc1cc(C)cc(NC(=O)c2ccc3c(c2)nnn3C2CCCC2)c1,5.3%,1.46µM*,x,1.3µM*,x,x
SMILES,TDP1 inh,DT40 TDP1 no CPT,Six1-Eya2 inh,TDP1 cell CPT,CtBP-E1A blk,IL-1B inflam inh
O=C(Nc1nc(-c2ccc(Br)cc2)cs1)c1cccnc1,3.7%,6.3%,18.0,-2.3%,26.1,-15.6
COc1ccc(NC(=O)CSc2c3c(nc4ccccc24)CCC3)c(OC)c1,7.0%,20.6µM*,-10.1,u,-2.3,12.7
CC(C)N(Cc1c(O)ccc2c(=O)c(-c3ccc(Cl)cc3)coc12)C(C)C,x,8.2µM*,2.2,2.06µM*,x,-4.1
O=C1CCCN1c1ccc(S(=O)(=O)Oc2cccc(Cl)c2)cc1[N+](=O)[O-],5.9%,u,-6.8,u,-10.9,0.0
O=C(Nc1cccc(S(=O)(=O)NC2=NCCC2)c1)c1cc(-c2ccccn2)nc2ccccc12,0.0%,16.4µM*,-6.5,23.1µM*,-16.9,12.6
CC1Cc2ccccc2N1C(=S)NC(=O)c1ccc(Cl)cc1Cl (configuration not stated),8.2%,10.3µM*,-13.2,u,-21.5,22.1
COc1ccc(N(C(=O)c2ccccc2C)S(=O)(=O)c2ccc(Cl)cc2)cc1,0.4%[12.3 µM],u,x,u,x,x
COc1ccc(/C(C)=N\NC(=O)CNC(=O)C(c2ccccc2)c2ccccc2)cc1OC,0.5%,-6.8%,0.6,u,0.7,51.4
CN(CCc1ccccc1)C1CCCN(S(=O)(=O)CC(F)(F)F)C1 (configuration not stated),x,-22.6%,-0.2,14.4%,-2.1,u
O=C(/C=C/c1c(Cl)nc2ccccn12)N1CCN(c2ccc(F)cc2)CC1,79.4µM*,25.9µM*,-7.5,u,0.7,76.7
COc1ccc(-n2cc(-c3ccccc3)c3c(NCCOCCO)ncnc32)cc1,x,u,-12.0,u,x,-18.7
Nc1nc(CN2CCN(Cc3ccc4c(c3)OCO4)CC2)nc(Nc2ccccc2)n1,8.0%,u,-5.4,0.7%,-10.6,-18.9
CN(C)c1nc2cc3c(cc2cc1CN(CC1CCCO1)C(=O)c1cccc(F)c1)OCO3 (configuration not stated),x,-2.9%,x,17.6%[9.04 µM],x,x
COc1ccc(-n2c(SCc3nc(-c4ccc(Cl)cc4)no3)nnc2-c2ccncc2)cc1,7.4%,u,x,u,x,x
COc1ccc(CCNC(=O)c2ccc3nc(-c4ccco4)c(-c4ccco4)nc3c2)cc1OC,10µM*,20.6µM*,u,20.6µM*,u,-52.8*
Cc1cc(C)cc(-c2nc(-c3ccncc3)no2)c1,3.9%,u,-3.3,u,0.1,0.9

# Compound activity deposited in PubChem by National Center for Advancing Translational Sciences (NCATS).
